# Data as given in the supplement of paper PMC8728848.
# About 410 targets per protein were measured; listed, in parts, are those with the strongest signals and a random draw of the rest.
# B1: PX14343I-pdi-501-30-501 (Parabacteroides distasonis) (protein)
# chain: SDQYSTETFWKTKEHASAGIMGCYNALKLWRSLHTMEFDMLTANAMPYNEANGTQAIGKGEHLSTTALIGSLWKNCYVGIGRTNTFIANVGGVDMDESEKAKMVGEAKFLRAFYYLSLVDKFGGVPLIIDAPNADEQAELPRNSKEEVVNQIVKDLEEAAAVLPDTYASSDLGRATKGAALALKARTLLYNSRWAEAAQAAKQVMESGVYQLFNDYRHFFSEDNKYNCEVIFDIEAKLPEYPTDYDQNIWRLNRPAPLKELVDTYLCVDGKTIEESPLYDPTRPYENRDPRLLKSIVCIGYPYLGKTITKEDVATTGFGVKKYTSYEDDVTIPLVERSAFNFILIRYAEVLLTYAEAQNEASGPDQSVYDAINQLRRRPDINMPEVPKGLTKDQMREVIRRERRIELTFEGLYYSDILRWKTAEKENNGMMHNYEGIEVVKRSFNPKRDYLWPIPYNQTVLNPNLEQNPNWD
# How the values were obtained:
# Assay in all cases: glycan array binding signal (z-score within array); higher = stronger binding
# Details in all cases: glycan notation: IUPAC condensed, linker removed
# [1] = molecular target: Fuc(a1-2)Gal
# Summary of the method: (§1)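 From the Consortium for Functional Glycomics database, 3228 arrays were curated, keeping only those whose protein sequence was available. Binding is given as a within-array Z-score averaged across arrays sharing a protein sequence and across linkers. Negative Z-scores can be read as non-binding.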
# [2] = molecular target: Fuc(a1-2)Gal(b1-3)GlcNAc(b1-2)Man(a1-3)[Fuc(a1-2)Gal(b1-3)GlcNAc(b1-2)Man(a1-6)]Man(b1-4)GlcNAc(b1-4)GlcNAc
# Summary of the method: as §1
# [3] = molecular target: Fuc(a1-2)Gal(b1-3)GlcNAc(b1-3)[Gal(b1-4)GlcNAc(b1-6)]Gal(b1-4)Glc
# Summary of the method: as §1
# [4] = molecular target: Fuc(a1-2)Gal(b1-3)[Fuc(a1-4)]GlcNAc(b1-2)Man(a1-3)[Fuc(a1-2)Gal(b1-3)[Fuc(a1-4)]GlcNAc(b1-2)Man(a1-6)]Man(b1-4)GlcNAc(b1-4)[Fuc(a1-6)]GlcNAc(b1-4)[Fuc(a1-6)]GlcNAc
# Summary of the method: as §1
# [5] = molecular target: Fuc(a1-2)Gal(b1-4)GlcNAc(b1-2)[Fuc(a1-2)Gal(b1-4)GlcNAc(b1-4)]Man(a1-3)[Fuc(a1-2)Gal(b1-4)GlcNAc(b1-2)Man(a1-6)]Man(b1-4)GlcNAc(b1-4)GlcNAc
# Summary of the method: as §1
# [6] = molecular target: Fuc(a1-2)Gal(b1-4)GlcNAc(b1-6)GalNAc
# Summary of the method: as §1
# [7] = molecular target: Fuc(a1-2)Gal(b1-4)[Fuc(a1-3)]GlcNAc(b1-2)Man(a1-3)[Fuc(a1-2)Gal(b1-4)[Fuc(a1-3)]GlcNAc(b1-2)Man(a1-6)]Man(b1-4)GlcNAc(b1-4)[Fuc(a1-6)]GlcNAc
# Summary of the method: as §1
# [8] = molecular target: Fuc(a1-2)Gal6S(b1-4)Glc
# Summary of the method: as §1
# [9] = molecular target: Fuc(a1-2)[Gal(a1-3)]Gal(b1-3)GlcNAc(b1-6)GalNAc
# Summary of the method: as §1
# [10] = molecular target: Fuc(a1-2)[Gal(a1-3)]Gal(b1-4)GlcNAc(b1-3)GalNAc
# Summary of the method: as §1
# [11] = molecular target: Fuc(a1-2)[Gal(a1-3)]Gal(b1-4)[Fuc(a1-3)]GlcNAc(b1-3)GalNAc
# Summary of the method: as §1
# [12] = molecular target: Fuc(a1-2)[GalNAc(a1-3)]Gal
# Summary of the method: as §1
# [13] = molecular target: Fuc(a1-2)[GalNAc(a1-3)]Gal(b1-3)GlcNAc
# Summary of the method: as §1
# [14] = molecular target: Fuc(a1-2)[GalNAc(a1-3)]Gal(b1-4)GlcNAc
# Summary of the method: as §1
# [15] = molecular target: Fuc(a1-2)[GalNAc(a1-4)]Gal(b1-4)GlcNAc
# Summary of the method: as §1
# [16] = molecular target: Gal(a1-3)[Gal(a1-4)]Gal(b1-4)GlcNAc
# Summary of the method: as §1
# [17] = molecular target: Gal(a1-4)Gal(b1-4)GlcNAc(b1-3)Gal(b1-4)Glc
# Summary of the method: as §1
# [18] = molecular target: Gal(b1-3)Gal(b1-4)GlcNAc
# Summary of the method: as §1
# [19] = molecular target: Gal(b1-3)GalNAc(b1-4)Gal(b1-4)Glc
# Summary of the method: as §1
# [20] = molecular target: Gal(b1-3)GlcNAc(b1-2)Man(a1-3)[GlcNAc(b1-4)][Gal(b1-3)GlcNAc(b1-2)Man(a1-6)]Man(b1-4)GlcNAc(b1-4)GlcNAc
# Summary of the method: as §1
# [21] = molecular target: Gal(b1-3)GlcNAc(b1-2)[Gal(b1-3)GlcNAc(b1-6)]Man(a1-6)[Gal(b1-3)GlcNAc(b1-2)Man(a1-3)]Man(b1-4)GlcNAc(b1-4)GlcNAc
# Summary of the method: as §1
# [22] = molecular target: Gal(b1-3)GlcNAc(b1-3)Gal(b1-4)GlcNAc(b1-2)Man(a1-3)[Gal(b1-3)GlcNAc(b1-3)Gal(b1-4)GlcNAc(b1-2)Man(a1-6)]Man(b1-4)GlcNAc(b1-4)GlcNAc
# Summary of the method: as §1
# [23] = molecular target: Gal(b1-3)[Fuc(a1-4)]GlcNAc(b1-2)Man
# Summary of the method: as §1
# [24] = molecular target: Gal(b1-3)[Fuc(a1-4)]GlcNAc(b1-2)Man(a1-3)[Gal(b1-3)[Fuc(a1-4)]GlcNAc(b1-2)Man(a1-6)]Man(b1-4)GlcNAc(b1-4)[Fuc(a1-6)]GlcNAc
# Summary of the method: as §1
# [25] = molecular target: Gal(b1-4)GalNAc(b1-3)[Fuc(a1-2)]Gal(b1-4)GlcNAc
# Summary of the method: as §1
# [26] = molecular target: Gal(b1-4)GlcNAc(b1-2)Man(a1-3)[Man(a1-6)]Man(b1-4)GlcNAc(b1-4)GlcNAc
# Summary of the method: as §1
# [27] = molecular target: Gal(b1-4)GlcNAc(b1-2)[Gal(b1-4)GlcNAc(b1-6)]Man(a1-6)[GlcNAc(b1-4)][Gal(b1-4)GlcNAc(b1-2)Man(a1-3)]Man(b1-4)GlcNAc(b1-4)GlcNAc
# Summary of the method: as §1
# [28] = molecular target: Gal(b1-4)GlcNAc(b1-3)Gal(b1-3)GalNAc
# Summary of the method: as §1
# [29] = molecular target: Gal(b1-4)GlcNAc(b1-3)Gal(b1-4)GlcNAc(b1-2)Man(a1-3)[Gal(b1-4)GlcNAc(b1-3)Gal(b1-4)GlcNAc(b1-2)Man(a1-6)]Man(b1-4)GlcNAc(b1-4)GlcNAc
# Summary of the method: as §1
# [30] = molecular target: Gal(b1-4)GlcNAc(b1-3)Gal(b1-4)GlcNAc(b1-3)Gal(b1-4)GlcNAc(b1-3)Gal(b1-4)GlcNAc(b1-3)Gal(b1-4)GlcNAc(b1-2)[Gal(b1-4)GlcNAc(b1-3)Gal(b1-4)GlcNAc(b1-3)Gal(b1-4)GlcNAc(b1-3)Gal(b1-4)GlcNAc(b1-3)Gal(b1-4)GlcNAc(b1-6)]Man(a1-6)[Gal(b1-4)GlcNAc(b1-3)Gal(b1-4)GlcNAc(b1-3)Gal(b1-4)GlcNAc(b1-3)Gal(b1-4)GlcNAc(b1-3)Gal(b1-4)GlcNAc(b1-2)Man(a1-3)]Man(b1-4)GlcNAc(b1-4)[Fuc(a1-6)]GlcNAc
# Summary of the method: as §1
# [31] = molecular target: Gal(b1-4)GlcNAc(b1-3)[Gal(b1-4)GlcNAc(b1-6)]Gal(b1-4)GlcNAc
# Summary of the method: as §1
# [32] = molecular target: Gal3S(b1-4)Glc
# Summary of the method: as §1
# [33] = molecular target: Gal6S(b1-3)GlcNAc
# Summary of the method: as §1
# [34] = molecular target: GalNAc(a1-3)GalNAc(b1-3)Gal(a1-4)Gal(b1-4)Glc
# Summary of the method: as §1
# [35] = molecular target: GalNAc(b1-3)GalNAc
# Summary of the method: as §1
# [36] = molecular target: GalNAc(b1-4)GlcNAc(b1-2)Man(a1-3)[GalNAc(b1-4)GlcNAc(b1-2)Man(a1-6)]Man(b1-4)GlcNAc(b1-4)GlcNAc
# Summary of the method: as §1
# [37] = molecular target: Glc(a1-6)Glc(a1-6)Glc
# Summary of the method: as §1
# [38] = molecular target: Glc(b1-6)Glc
# Summary of the method: as §1
# [39] = molecular target: GlcNAc(a1-4)Gal(b1-4)GlcNAc(b1-3)Gal(b1-4)[Fuc(a1-3)]GlcNAc(b1-3)Gal(b1-4)[Fuc(a1-3)]GlcNAc
# Summary of the method: as §1
# [40] = molecular target: GlcNAc(b1-3)Gal(b1-4)GlcNAc(b1-2)Man(a1-3)[GlcNAc(b1-3)Gal(b1-4)GlcNAc(b1-2)Man(a1-6)]Man(b1-4)GlcNAc(b1-4)[Fuc(a1-6)]GlcNAc
# Summary of the method: as §1
# [41] = molecular target: GlcNAc(b1-3)Gal(b1-4)GlcNAc(b1-3)Gal(b1-4)GlcNAc(b1-2)[GlcNAc(b1-3)Gal(b1-4)GlcNAc(b1-3)Gal(b1-4)GlcNAc(b1-6)]Man(a1-6)[GlcNAc(b1-3)Gal(b1-4)GlcNAc(b1-3)Gal(b1-4)GlcNAc(b1-2)Man(a1-3)]Man(b1-4)GlcNAc(b1-4)[Fuc(a1-6)]GlcNAc
# Summary of the method: as §1
# [42] = molecular target: Man(a1-2)Man(a1-3)Man
# Summary of the method: as §1
# [43] = molecular target: Man(a1-3)[Man(a1-6)]Man(a1-6)[Man(a1-2)Man(a1-3)]Man(b1-4)GlcNAc(b1-4)GlcNAc
# Summary of the method: as §1
# [44] = molecular target: Man(b1-4)GlcNAc
# Summary of the method: as §1
# [45] = molecular target: Neu5Ac(a2-3)Gal(b1-3)GalNAc6S
# Summary of the method: as §1
# [46] = molecular target: Neu5Ac(a2-3)Gal(b1-4)GlcNAc(b1-2)Man(a1-3)[Neu5Ac(a2-3)Gal(b1-4)GlcNAc(b1-2)Man(a1-6)]Man(b1-4)GlcNAc(b1-4)GlcNAc
# Summary of the method: as §1
# [47] = molecular target: Neu5Ac(a2-6)Gal(b1-4)GlcNAc(b1-3)Gal(b1-4)GlcNAc(b1-3)Gal(b1-4)GlcNAc(b1-2)Man(a1-3)[Neu5Ac(a2-6)Gal(b1-4)GlcNAc(b1-3)Gal(b1-4)GlcNAc(b1-3)Gal(b1-4)GlcNAc(b1-2)Man(a1-6)]GalNAc
# Summary of the method: as §1
# [48] = molecular target: Neu5Ac(a2-6)Gal(b1-4)GlcNAc(b1-3)Gal(b1-4)GlcNAc(b1-6)[Gal(b1-3)]GalNAc
# Summary of the method: as §1
# [49] = molecular target: Neu5Ac(a2-8)Neu5Ac(a2-3)Gal(b1-4)GlcNAc
# Summary of the method: as §1
# [50] = molecular target: Neu5Ac(a2-8)Neu5Gc(a2-3)Gal(b1-4)GlcNAc
# Summary of the method: as §1
binder,measurement,setting,value
B1,glycan array binding signal (z-score),[1],-0.249
same,glycan array binding signal (z-score),[2],1.95
same,glycan array binding signal (z-score),[3],-0.005
same,glycan array binding signal (z-score),[4],-1.15
same,glycan array binding signal (z-score),[5],1.69
same,glycan array binding signal (z-score),[6],-1.54
same,glycan array binding signal (z-score),[7],2.6
same,glycan array binding signal (z-score),[8],0.082
same,glycan array binding signal (z-score),[9],-0.008
same,glycan array binding signal (z-score),[10],0.362
same,glycan array binding signal (z-score),[11],-0.205
same,glycan array binding signal (z-score),[12],-0.237
same,glycan array binding signal (z-score),[13],0.35
same,glycan array binding signal (z-score),[14],-0.707
same,glycan array binding signal (z-score),[15],-0.33
same,glycan array binding signal (z-score),[16],2.67
same,glycan array binding signal (z-score),[17],-0.408
same,glycan array binding signal (z-score),[18],-0.375
same,glycan array binding signal (z-score),[19],-0.713
same,glycan array binding signal (z-score),[20],0.623
same,glycan array binding signal (z-score),[21],1.55
same,glycan array binding signal (z-score),[22],0.741
same,glycan array binding signal (z-score),[23],0.532
same,glycan array binding signal (z-score),[24],1.6
same,glycan array binding signal (z-score),[25],-0.377
same,glycan array binding signal (z-score),[26],-0.562
same,glycan array binding signal (z-score),[27],-0.439
same,glycan array binding signal (z-score),[28],-0.11
same,glycan array binding signal (z-score),[29],1.61
same,glycan array binding signal (z-score),[30],1.86
same,glycan array binding signal (z-score),[31],-0.2
same,glycan array binding signal (z-score),[32],0.301
same,glycan array binding signal (z-score),[33],0.19
same,glycan array binding signal (z-score),[34],0.12
same,glycan array binding signal (z-score),[35],1.96
same,glycan array binding signal (z-score),[36],-0.398
same,glycan array binding signal (z-score),[37],0.049
same,glycan array binding signal (z-score),[38],-0.768
same,glycan array binding signal (z-score),[39],1.69
same,glycan array binding signal (z-score),[40],4.66
same,glycan array binding signal (z-score),[41],1.77
same,glycan array binding signal (z-score),[42],0.611
same,glycan array binding signal (z-score),[43],0.28
same,glycan array binding signal (z-score),[44],-0.706
same,glycan array binding signal (z-score),[45],-0.135
same,glycan array binding signal (z-score),[46],-0.301
same,glycan array binding signal (z-score),[47],2.21
same,glycan array binding signal (z-score),[48],0.989
same,glycan array binding signal (z-score),[49],-0.464
same,glycan array binding signal (z-score),[50],18.3
